How the values were obtained:
[1] = molecular target: T1, Muscle, skeletal receptor tyrosine-protein kinase (Homo sapiens) (UniProt O15146); details: at 1 µM;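 further: reported value is the mean percent inhibition of MuSK kinase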
T1 sequence (whole entry): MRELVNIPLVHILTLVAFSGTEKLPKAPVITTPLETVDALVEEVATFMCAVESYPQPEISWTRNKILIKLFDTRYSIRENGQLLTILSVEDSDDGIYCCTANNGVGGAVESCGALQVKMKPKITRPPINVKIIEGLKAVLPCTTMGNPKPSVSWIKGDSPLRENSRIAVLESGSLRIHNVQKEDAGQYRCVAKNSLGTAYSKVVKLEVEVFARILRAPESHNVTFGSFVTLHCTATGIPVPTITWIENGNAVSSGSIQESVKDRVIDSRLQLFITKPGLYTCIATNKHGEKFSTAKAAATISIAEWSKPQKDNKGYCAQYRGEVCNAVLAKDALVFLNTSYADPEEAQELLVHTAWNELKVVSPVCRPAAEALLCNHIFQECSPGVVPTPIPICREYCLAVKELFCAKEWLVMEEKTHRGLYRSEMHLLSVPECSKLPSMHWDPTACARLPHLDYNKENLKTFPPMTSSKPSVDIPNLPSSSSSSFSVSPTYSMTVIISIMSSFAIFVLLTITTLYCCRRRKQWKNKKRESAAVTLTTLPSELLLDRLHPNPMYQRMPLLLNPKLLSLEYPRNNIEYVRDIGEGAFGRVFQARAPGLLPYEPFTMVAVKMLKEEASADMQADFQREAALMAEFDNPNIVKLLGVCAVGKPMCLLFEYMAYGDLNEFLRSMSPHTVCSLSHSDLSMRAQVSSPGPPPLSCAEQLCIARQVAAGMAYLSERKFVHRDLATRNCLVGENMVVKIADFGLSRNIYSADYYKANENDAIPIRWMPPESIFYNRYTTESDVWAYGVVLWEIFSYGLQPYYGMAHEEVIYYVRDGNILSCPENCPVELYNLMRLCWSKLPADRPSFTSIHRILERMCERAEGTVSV

[2] = molecular target: Platelet-derived growth factor receptor alpha (Homo sapiens) (UniProt P16234); details: at 0.1 µM
[3] = molecular target: Platelet-derived growth factor receptor alpha (Homo sapiens) (UniProt P16234); details: at 1 µM
[4] = tested on: Platelet-derived growth factor receptor alpha (Homo sapiens), P16234 [D842V]; details: at 0.1 µM
[5] = tested on: Platelet-derived growth factor receptor alpha (Homo sapiens), P16234 [D842V]; details: at 1 µM
[6] = tested on: Platelet-derived growth factor receptor alpha (Homo sapiens), P16234 [T674I]; details: at 0.1 µM
[7] = tested on: Platelet-derived growth factor receptor alpha (Homo sapiens), P16234 [T674I]; details: at 1 µM
[8] = tested on: Platelet-derived growth factor receptor alpha (Homo sapiens), P16234 [V561D]; details: at 0.1 µM
Platelet-derived growth factor receptor alpha (Homo sapiens), P16234 [V561D], sequence (P16234 whole entry V561D): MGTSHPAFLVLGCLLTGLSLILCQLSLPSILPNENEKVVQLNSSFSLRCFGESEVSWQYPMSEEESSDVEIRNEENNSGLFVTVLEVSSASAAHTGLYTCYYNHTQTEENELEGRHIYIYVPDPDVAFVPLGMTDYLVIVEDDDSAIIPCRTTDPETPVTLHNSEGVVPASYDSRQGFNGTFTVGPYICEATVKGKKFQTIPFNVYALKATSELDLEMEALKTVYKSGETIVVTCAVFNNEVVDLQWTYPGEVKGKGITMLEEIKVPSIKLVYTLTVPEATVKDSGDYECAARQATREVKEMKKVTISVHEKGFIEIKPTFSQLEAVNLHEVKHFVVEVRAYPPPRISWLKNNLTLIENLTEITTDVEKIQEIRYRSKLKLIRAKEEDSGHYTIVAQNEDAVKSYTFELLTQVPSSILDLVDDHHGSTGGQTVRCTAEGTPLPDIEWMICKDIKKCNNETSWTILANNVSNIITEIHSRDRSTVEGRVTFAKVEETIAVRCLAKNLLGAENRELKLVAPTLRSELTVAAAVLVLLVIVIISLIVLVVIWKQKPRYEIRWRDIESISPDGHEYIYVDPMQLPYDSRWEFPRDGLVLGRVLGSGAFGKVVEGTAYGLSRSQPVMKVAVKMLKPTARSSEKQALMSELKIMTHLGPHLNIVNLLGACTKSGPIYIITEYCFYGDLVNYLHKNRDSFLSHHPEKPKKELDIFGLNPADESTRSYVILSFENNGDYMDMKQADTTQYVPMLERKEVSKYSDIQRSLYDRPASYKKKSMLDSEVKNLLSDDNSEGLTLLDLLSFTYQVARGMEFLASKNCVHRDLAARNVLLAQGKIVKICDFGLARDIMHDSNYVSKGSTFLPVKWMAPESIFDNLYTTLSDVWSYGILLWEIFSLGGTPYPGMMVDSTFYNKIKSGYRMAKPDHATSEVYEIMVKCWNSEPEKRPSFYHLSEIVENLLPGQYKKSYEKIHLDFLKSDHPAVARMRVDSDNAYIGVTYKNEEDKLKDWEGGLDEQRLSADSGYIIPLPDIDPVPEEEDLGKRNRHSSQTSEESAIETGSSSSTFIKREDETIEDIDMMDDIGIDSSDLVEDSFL

[9] = tested on: Platelet-derived growth factor receptor alpha (Homo sapiens), P16234 [V561D]; details: at 1 µM
[10] = molecular target: Platelet-derived growth factor receptor beta (Homo sapiens) (UniProt P09619); details: at 0.1 µM
Platelet-derived growth factor receptor beta (Homo sapiens), sequence (P09619 whole entry): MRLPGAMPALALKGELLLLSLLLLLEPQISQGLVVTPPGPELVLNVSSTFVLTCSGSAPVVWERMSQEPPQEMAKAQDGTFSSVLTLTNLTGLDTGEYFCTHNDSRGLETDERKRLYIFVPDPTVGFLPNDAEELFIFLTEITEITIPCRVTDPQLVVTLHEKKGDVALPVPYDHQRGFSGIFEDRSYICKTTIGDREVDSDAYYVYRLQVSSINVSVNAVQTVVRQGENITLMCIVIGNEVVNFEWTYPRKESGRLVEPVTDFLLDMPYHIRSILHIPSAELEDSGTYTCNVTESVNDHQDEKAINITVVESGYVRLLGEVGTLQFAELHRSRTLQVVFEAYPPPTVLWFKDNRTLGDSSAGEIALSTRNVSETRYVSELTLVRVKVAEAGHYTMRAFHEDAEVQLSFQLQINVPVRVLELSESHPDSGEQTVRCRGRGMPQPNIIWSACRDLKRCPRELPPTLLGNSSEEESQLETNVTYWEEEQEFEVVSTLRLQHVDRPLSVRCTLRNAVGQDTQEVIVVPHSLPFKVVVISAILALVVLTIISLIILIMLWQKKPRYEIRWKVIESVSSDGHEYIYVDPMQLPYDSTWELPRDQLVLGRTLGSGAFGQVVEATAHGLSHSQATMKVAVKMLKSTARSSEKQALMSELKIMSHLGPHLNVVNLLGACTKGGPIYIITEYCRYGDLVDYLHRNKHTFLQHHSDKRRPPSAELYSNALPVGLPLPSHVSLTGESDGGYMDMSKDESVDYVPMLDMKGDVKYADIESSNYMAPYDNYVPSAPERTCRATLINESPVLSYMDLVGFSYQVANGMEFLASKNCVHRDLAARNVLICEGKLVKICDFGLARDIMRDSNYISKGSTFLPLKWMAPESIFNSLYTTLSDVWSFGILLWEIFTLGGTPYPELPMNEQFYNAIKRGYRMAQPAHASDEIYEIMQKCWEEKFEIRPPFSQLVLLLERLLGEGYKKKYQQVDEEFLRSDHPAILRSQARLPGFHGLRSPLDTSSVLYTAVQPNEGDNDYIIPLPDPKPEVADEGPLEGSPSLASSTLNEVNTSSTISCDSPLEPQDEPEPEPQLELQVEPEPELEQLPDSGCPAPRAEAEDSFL

[11] = molecular target: Platelet-derived growth factor receptor beta (Homo sapiens) (UniProt P09619); details: at 1 µM
[12] = molecular target: Tyrosine-protein kinase FRK (Homo sapiens) (UniProt P42685); details: at 0.1 µM
Tyrosine-protein kinase FRK (Homo sapiens), sequence (P42685 whole entry): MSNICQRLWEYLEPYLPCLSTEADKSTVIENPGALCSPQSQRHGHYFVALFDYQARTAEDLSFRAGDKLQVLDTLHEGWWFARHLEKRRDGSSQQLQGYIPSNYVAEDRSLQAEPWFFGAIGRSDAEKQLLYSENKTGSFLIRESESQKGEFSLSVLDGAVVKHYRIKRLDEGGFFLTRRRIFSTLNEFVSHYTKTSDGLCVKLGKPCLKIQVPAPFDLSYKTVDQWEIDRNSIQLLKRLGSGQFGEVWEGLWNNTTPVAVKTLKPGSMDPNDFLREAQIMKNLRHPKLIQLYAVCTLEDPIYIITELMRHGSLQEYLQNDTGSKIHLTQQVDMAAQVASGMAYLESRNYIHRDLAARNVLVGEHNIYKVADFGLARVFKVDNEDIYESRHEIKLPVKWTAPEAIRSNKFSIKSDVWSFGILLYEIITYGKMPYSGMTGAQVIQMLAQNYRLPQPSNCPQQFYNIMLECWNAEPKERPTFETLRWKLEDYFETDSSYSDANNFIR

[13] = molecular target: Tyrosine-protein kinase FRK (Homo sapiens) (UniProt P42685); details: at 1 µM
[14] = molecular target: Protein-tyrosine kinase 2-beta (Homo sapiens) (UniProt Q14289); details: at 0.1 µM
Protein-tyrosine kinase 2-beta (Homo sapiens), sequence (Q14289 whole entry, looked up): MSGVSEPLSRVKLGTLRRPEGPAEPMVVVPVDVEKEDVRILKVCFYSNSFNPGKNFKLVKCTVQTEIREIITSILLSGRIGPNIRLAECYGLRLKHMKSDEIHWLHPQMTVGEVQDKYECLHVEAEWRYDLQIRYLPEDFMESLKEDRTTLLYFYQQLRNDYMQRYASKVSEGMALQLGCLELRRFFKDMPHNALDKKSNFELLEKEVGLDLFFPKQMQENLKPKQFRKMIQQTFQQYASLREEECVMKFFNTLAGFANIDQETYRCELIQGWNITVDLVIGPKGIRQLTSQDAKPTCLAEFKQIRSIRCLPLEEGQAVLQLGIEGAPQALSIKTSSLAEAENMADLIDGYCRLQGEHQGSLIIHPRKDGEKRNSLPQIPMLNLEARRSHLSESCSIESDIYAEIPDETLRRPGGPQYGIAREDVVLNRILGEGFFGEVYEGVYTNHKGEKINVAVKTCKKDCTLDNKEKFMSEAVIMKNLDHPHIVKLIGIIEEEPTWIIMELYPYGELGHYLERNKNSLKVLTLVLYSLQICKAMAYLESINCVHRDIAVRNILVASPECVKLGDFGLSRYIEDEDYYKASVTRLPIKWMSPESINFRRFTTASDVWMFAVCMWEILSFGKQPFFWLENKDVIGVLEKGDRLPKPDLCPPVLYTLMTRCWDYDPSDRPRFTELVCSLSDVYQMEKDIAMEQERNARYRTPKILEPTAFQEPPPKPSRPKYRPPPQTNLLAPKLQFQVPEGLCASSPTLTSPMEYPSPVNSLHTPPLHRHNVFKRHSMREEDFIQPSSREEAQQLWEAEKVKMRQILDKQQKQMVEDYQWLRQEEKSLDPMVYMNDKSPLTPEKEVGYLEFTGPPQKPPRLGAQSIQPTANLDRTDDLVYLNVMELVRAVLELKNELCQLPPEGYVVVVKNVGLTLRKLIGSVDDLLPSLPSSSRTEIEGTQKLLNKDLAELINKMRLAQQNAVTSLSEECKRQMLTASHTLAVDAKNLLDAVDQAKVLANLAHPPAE

[15] = molecular target: Protein-tyrosine kinase 2-beta (Homo sapiens) (UniProt Q14289); details: at 1 µM
[16] = molecular target: Proto-oncogene tyrosine-protein kinase receptor Ret (Homo sapiens) (UniProt P07949); details: at 0.1 µM
Proto-oncogene tyrosine-protein kinase receptor Ret (Homo sapiens), sequence (P07949 whole entry): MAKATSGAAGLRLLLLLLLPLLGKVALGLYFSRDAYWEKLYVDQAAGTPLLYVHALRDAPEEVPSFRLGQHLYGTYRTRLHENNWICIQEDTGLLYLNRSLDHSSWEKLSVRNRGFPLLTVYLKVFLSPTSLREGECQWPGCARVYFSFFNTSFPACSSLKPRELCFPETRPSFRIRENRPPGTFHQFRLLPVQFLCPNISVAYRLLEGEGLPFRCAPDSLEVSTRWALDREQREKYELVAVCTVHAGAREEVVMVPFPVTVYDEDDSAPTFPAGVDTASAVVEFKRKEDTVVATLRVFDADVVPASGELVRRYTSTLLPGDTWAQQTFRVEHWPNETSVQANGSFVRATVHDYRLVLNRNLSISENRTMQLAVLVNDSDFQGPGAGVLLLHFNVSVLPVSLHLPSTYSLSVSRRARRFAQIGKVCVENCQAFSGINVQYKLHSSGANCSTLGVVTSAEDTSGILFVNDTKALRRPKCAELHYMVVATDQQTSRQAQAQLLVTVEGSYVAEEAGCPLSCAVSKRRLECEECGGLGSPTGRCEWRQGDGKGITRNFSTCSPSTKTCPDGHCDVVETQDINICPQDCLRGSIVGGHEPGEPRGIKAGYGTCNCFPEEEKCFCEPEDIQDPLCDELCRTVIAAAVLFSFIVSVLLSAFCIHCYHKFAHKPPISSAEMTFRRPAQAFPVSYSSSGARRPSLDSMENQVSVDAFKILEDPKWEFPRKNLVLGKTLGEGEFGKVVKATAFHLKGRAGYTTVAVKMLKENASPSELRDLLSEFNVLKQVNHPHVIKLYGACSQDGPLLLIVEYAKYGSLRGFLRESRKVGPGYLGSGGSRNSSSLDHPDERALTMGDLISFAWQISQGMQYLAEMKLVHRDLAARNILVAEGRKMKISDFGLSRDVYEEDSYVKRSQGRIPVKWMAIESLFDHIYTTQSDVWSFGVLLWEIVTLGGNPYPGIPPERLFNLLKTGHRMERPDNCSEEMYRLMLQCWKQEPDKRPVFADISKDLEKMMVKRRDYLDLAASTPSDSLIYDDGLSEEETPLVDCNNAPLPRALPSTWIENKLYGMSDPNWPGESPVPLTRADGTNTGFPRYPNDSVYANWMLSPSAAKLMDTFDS

[17] = molecular target: Proto-oncogene tyrosine-protein kinase receptor Ret (Homo sapiens) (UniProt P07949); details: at 1 µM
[18] = tested on: Proto-oncogene tyrosine-protein kinase receptor Ret (Homo sapiens), P07949 [V804L]; details: at 0.1 µM
[19] = tested on: Proto-oncogene tyrosine-protein kinase receptor Ret (Homo sapiens), P07949 [V804L]; details: at 1 µM
[20] = tested on: Proto-oncogene tyrosine-protein kinase receptor Ret (Homo sapiens), P07949 [Y791F]; details: at 0.1 µM

Row | Compound | inhibition [1] | inhibition [2] | inhibition [3] | inhibition [4] | inhibition [5] | inhibition [6] | inhibition [7] | inhibition [8] | inhibition [9] | inhibition [10] | inhibition [11] | inhibition [12] | inhibition [13] | inhibition [14] | inhibition [15] | inhibition [16] | inhibition [17] | inhibition [18] | inhibition [19] | inhibition [20]
1 | COc1ccc2cc(-c3c(-c4ccncc4)nc(-c4ccc(S(C)(=O)=O)cc4C)n3C)ccc2c1 | 6.38% | 7.63% | 23.6% | 2.7% | 12.3% | 7.17% | 10.1% | 8.36% | 15.3% | 2.38% | 13.2% | 3.55% | 2.3% | 12.8% | 12.4% | 4.93% | 22.2% | 2.68% | 4.41% | 3.67%
2 | NC(=O)c1cc(-c2ccncc2)cc(-c2ccccc2)c1N | 3.55% | 9.17% | 36.2% | 3.01% | 11.3% | 5.87% | 11.6% | 5.79% | 37.8% | 9.7% | 26% | 3.05% | 7.89% | 10.8% | 13.4% | 6.99% | 27% | 2.8% | 6.36% | 6.34%
3 | COc1cc(Nc2ncc3c(C)nc(-c4cccc(C(F)(F)F)c4)n3n2)cc(OC)c1OC | 19% | 13% | 25.8% | 2.68% | 13.1% | 7.3% | 8.12% | 5.66% | 14.6% | 10.3% | 38% | 1.36% | 0.31% | 11.8% | 39.6% | 7.14% | 39.1% | 16.7% | 57.4% | 8.01%
4 | CS(=O)(=O)CCNCc1ccc(-c2ccc3ncnc(Nc4ccc(OCc5ccccc5)c(Br)c4)c3c2)o1 | -1.75% | 6.94% | 12.7% | 2.31% | 4.09% | 2.28% | 5.56% | 3.03% | 5.85% | 3.75% | 7.34% | 2.64% | 3.25% | 3.86% | 10.1% | 7.14% | 4.94% | 2.03% | 4.43% | 9.28%
5 | COc1cccc(-n2cnc3c(N/N=C/c4ccncc4)ncnc32)c1 | 17.1% | 17.9% | 53.6% | 4.61% | 45.6% | 2.14% | 18.3% | 10.3% | 51% | 13.2% | 49.9% | -0.1% | 0.9% | -4.12% | 10.5% | 3.89% | 13.9% | -0.06% | 12.5% | 2.51%
6 | c1ccc(Oc2ccc(Nc3ncc(-c4ccccc4)o3)cc2)cc1 | 2.81% | 7.17% | 11.5% | 4.48% | 3.18% | 4.06% | 10% | 7.31% | 19.6% | 3.82% | 10.3% | -0.25% | 1.21% | 6.6% | 8.05% | 5.96% | 3.49% | 4.18% | 6.54% | 5.06%
7 | NS(=O)(=O)c1ccc(N/N=C2\C(=O)Nc3ccc(C(=O)NCCCn4ccnc4)cc32)cc1 | 21.6% | 10.6% | 54.2% | 13% | 57.8% | 5.56% | 12.4% | 11.6% | 47% | 23.1% | 68.9% | 2.01% | 2.76% | 14.3% | 20.9% | 12.5% | 51.9% | 38.7% | 76.2% | 14.2%
8 | CN(C)c1ccc2c(c1)/C(=C/Nc1ccc(S(N)(=O)=O)cc1)C(=O)N2 | 46.8% | 26.7% | 66.9% | 14.4% | 65.3% | 3.45% | 28.2% | 14.9% | 60.9% | 26.8% | 71.3% | 1.57% | 2.09% | 8.05% | 31.7% | 20.2% | 51.5% | 12.5% | 51.1% | 11.2%
9 | N#Cc1ccc(Oc2nccc(-c3c(-c4ccc(F)cc4)ncn3C3CCNCC3)n2)cc1 | 0.9% | 4.83% | 10.1% | 3.33% | 4.12% | 3.29% | 8.12% | 3.7% | 3.69% | 2.5% | 5.37% | 2.75% | 4.03% | 6.64% | 13.4% | 6.33% | 4.32% | 3.48% | 4.02% | 6.66%
10 | CCc1cccc(CC)c1/C=C/c1cncc(C(=O)NC)c1 | 0.76% | 9.56% | 7.82% | 0.6% | 1.22% | 2.23% | 2.91% | -0.14% | 3.75% | 7.91% | 9.24% | 0.72% | 2.05% | 4.52% | 5.62% | 6.73% | 7.18% | – | 3.16% | 5.49%
11 | Fc1ccc(-c2ncn(C3CCNCC3)c2-c2ccnc(Oc3ccc4c(c3)OCO4)n2)cc1 | 4.22% | 11.8% | 15.7% | 2.99% | 5.32% | 11.5% | 16.1% | 5.05% | 5.41% | 7.36% | 12.7% | 3.01% | 4.4% | 7% | 9.57% | 3.97% | 6.88% | 9.21% | 12.4% | 14.5%
12 | COc1cc(Nc2ncc(-c3ccccc3)o2)cc(OC)c1OC | 14.5% | 17.7% | 69.6% | 9.16% | 43% | 27.4% | 77.7% | 35.7% | 76.1% | 23% | 74.2% | 0.5% | 4.26% | -6.53% | 5.39% | 2.33% | 15.5% | 1% | 16.2% | 0.66%
13 | CN(C)CCOc1ccc(-c2cc(-c3ccc4c(c3)CCC4=NO)c(-c3ccncc3)o2)cc1 | -1% | 3.05% | 9.14% | 0.21% | 2.8% | -0.07% | 2.19% | 0.77% | 4.25% | 2.38% | 9.14% | -1.02% | 0.49% | -7.75% | 0.57% | 3.54% | 1.85% | 0.61% | 1.37% | -1.98%
